RGS12 GoLoco inh – inhibitors of human Gai1-RGS12 GoLoco interaction (red fluorophore). hit rate 0.44% among 230,000. AID 880. Gai1:RGS12 GoLoco peptide FP, rhodamine, 10 min. Potency, µM (doses to about 61.6 µM), without a hit: at the highest dose activity, negative = inhibition, hits mostly inhibitors; active means well fitted inhibition curve with a large enough effect, not every such curve was filed as active; inactive means no such curve, though single readings can be large or run the other way; further: potency means the concentration at half of the fitted maximal effect; nearly all actives have a fitted effect of over 30% in size
Target sequence (P63096 whole entry, looked up): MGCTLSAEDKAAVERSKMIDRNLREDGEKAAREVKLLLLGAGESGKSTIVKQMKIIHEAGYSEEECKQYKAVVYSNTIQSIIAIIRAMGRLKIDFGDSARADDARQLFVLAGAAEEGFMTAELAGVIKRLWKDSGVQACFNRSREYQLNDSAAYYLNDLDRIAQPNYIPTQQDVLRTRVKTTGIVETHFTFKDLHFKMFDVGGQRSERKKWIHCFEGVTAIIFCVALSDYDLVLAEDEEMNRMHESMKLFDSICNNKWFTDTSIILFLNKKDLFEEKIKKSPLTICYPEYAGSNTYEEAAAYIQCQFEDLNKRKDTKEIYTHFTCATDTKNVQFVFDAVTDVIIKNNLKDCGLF
Tb PGK inh – blocks T. brucei phosphoglycerate kinase | P07378 | PGK/GAPDH coupled, Kinase-Glo luminescence, 60 min | Potency, µM (highest dose often 57.5 µM), without a hit: at the highest dose activity change, negative = inhibition, usual class: inhibitors | hit rate 0.043% among 380,000; further: potency means the concentration at half of the fitted maximal effect; nearly all actives have a fitted effect of over 60% in size
Target sequence (P07378 whole entry, looked up): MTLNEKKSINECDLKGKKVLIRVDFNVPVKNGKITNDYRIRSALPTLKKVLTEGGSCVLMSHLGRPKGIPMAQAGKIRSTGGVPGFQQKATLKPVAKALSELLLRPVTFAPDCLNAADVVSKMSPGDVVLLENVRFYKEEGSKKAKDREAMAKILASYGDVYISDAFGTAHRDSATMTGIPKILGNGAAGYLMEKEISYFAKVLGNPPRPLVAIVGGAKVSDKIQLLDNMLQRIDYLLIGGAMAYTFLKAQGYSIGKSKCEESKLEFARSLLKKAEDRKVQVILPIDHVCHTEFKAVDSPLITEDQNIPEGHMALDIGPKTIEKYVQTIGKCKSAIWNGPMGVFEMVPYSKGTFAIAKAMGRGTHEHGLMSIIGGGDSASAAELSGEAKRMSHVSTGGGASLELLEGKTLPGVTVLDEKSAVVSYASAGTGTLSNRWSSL
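Luminescent ATP detection (Kinase-Glo Plus) follows a 60-minute room-temperature incubation, with wells lacking PGK as controls. Buffer: 100 mM TEA (pH 7.6), 5 mM MgCl2, 0.01% Tween-20. Coupling enzyme GAPDH (100 nM final) supplies unstable 1,3-BPG in-well.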
Pin1 inh – human Pin1 inhibition; Potency, µM (titrated, usually from 115 µM), for the others: top-dose activity, negative = inhibition, most hits filed as inhibitors; Pin1 FP peptide displacement, HiFluor488, 10 min; hit rate 0.009% among 390,000; AID 504891; Q13526; active means well fitted inhibition curve with a large enough effect in the polarisation, with a control signal flat, not every such curve was filed as active; inconclusive means small, poorly fitted or top-dose-only effect, or effect the other way, or a change in a side signal; inactive means no such curve, though single readings can be large or run the other way; the % refers to the polarisation; further: potency means the concentration at half of the fitted maximal effect
PI5P4K alpha inh – blocks human PI5P4K alpha kinase activity; max response, %; hit rate 1.2% among 330,000; PI5P4Kalpha enzyme, ADP-Glo luminescence, 60 min; active compounds read low; AID 652105; active means max response of -50% or lower; inconclusive means between -30% and -50%; inactive means -30% or higher; further: value at the top dose of about 77 µM
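Human PI5P4Kalpha with substrate in 0.038 M HEPES pH 7.4, 0.28 mM EGTA, 0.1% CHAPS, 5% DMSO; reaction started with 5 microM ATP (final), 60 min at room temperature. ADP formed read by ADP-Glo luminescence.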
GCN5L2 inh – GCN5L2 (KAT2A) acetyltransferase inhibition; Q92830; GCN5L2 HAT assay, ThioGlo1 CoA-SH fluorescence; Potency, µM (highest dose often 58.9 µM), for inactives: top-dose activity change, negative = inhibition, actives largely listed as inhibitors; hit rate 0.21% among 390,000; AID 504327; further: potency means the concentration at half of the fitted maximal effect
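ThioGlo1-coupled HAT assay: 20nM GCN5L2, 70uM acetyl-CoA, 75uM H3(1-25) peptide, pH 7.5. Fluorescence read at 340/540nm at start and after 20 min at room temperature.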
PI4K2A block – PI4K2A (human) kinase inhibition | hit rate 0.13% among 420,000 | AID 1346378 | activity change, negative = inhibition, % at 76.9 µM | purified PI4K2A, ADP-Glo luminescence, 1 h; active compounds read low | Q9BTU6; in the data active means activity change below about -50%; inconclusive means mostly about -30% to -49%;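 further: -100% = wells without enzyme as full effect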
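PI4K2A activity was measured by ADP-Glo luminescence: enzyme (4 ug/mL stock) and phosphatidylinositol (1.2 mM stock) in Tris pH 7.5/MgCl2/EGTA/Triton X-100 buffer were reacted with ATP (300 microM stock) for one hour at ambient temperature.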
An asterisk follows results filed as active; i = inactive; ? = inconclusive; . = no result given; ! = a repeat was not active; [ ] = another dose, or the depositor's remark. An excerpt weighted towards active compounds, which were near 1.2% of everything screened. Unless noted, the call rests on the fitted dose curve; in most records, active means well fitted curve in the direction sought with a large enough effect; inconclusive means small, poorly fitted or top-dose-only effect, or another doubt; inactive means no such curve, though single readings can be large; an effect the other way counts as inactive or inconclusive. Unless noted, on the % scale 0 is the no-effect control and ±100 the full control effect.

SMILES | RGS12 GoLoco inh | Tb PGK inh | Pin1 inh | PI5P4K alpha inh | GCN5L2 inh | PI4K2A block
CC(C)(C)CC(=O)NCCCN1CCOCC1 | 1.3% | -8.5% | -2.7% | -3.6 | 0.3% | 3.3
Nc1cccc2nc3ccccc3cc12 | 4.9% | i | -1.2% | 0.3 | -3.5% | 0.4
O=C1NC(=S)NC1=Cc1ccco1 | . | ? | ? | -93.2* | . | -0.1
O=C1C=CC(=O)N1c1cccc2cccnc12 | . | -4.3% | -27.0% | -62.3* | . | -21.1
Cc1cc2nc3s/c(=C/c4ccc(-c5ccccc5C(=O)O)o4)c(=O)n3c2cc1C | . | i | ? | -86.3* | -5.1% | -7.5
CC1(C(=O)NS(=O)(=O)C2CC2)CCCN(C(=O)COc2ccc(Cl)cc2Cl)C1 (stereo unspecified) | . | . | . | 0.5 | . | -3.7
S=c1[nH]c2cc(Cl)c3cccnc3c2o1 | . | -4.1% | 8.5% | -52.7* | -24.4% | -6.6
Cc1cc(NC(=O)c2cc(-c3ccccc3)on2)no1 | -0.6% | -11.2% | 14.0% | . | -8.9% | 3.8
COc1cccc(-c2ccc3c(N)c(C(=O)Nc4ccc(C)c(F)c4)sc3n2)c1 | . | 0.5% | ? | . | 25.1µM* | -0.4
CC(c1ccccc1)N1C(=O)c2ccc(C(=O)Nc3ccc(Br)cc3C(=O)O)cc2C1=O (stereo unspecified) | . | -10.6% | -5.7% | -56.8* | -7.6% | -0.2
CCN1C(=NCCc2cccs2)N[C@@H](CCc2ccccc2)[C@H](C(=O)NCCc2cccs2)[C@H]1C | . | . | . | . | -2.3% | .
O=C(O)c1cc2cc(Cc3cccnc3)ccc2o1 | 28.2µM*! | . | . | . | -3.6% | -4.9
CCOc1cc(/C=C2\C(=N)N3N=C(S(C)(=O)=O)SC3=NC2=O)ccc1OCCOc1cccc(OC)c1 | . | ? | ? | -79.7* | ? | -0.7
O=S(=O)(Nc1ccc(N2CCOCC2)cc1)c1ccc(Cl)s1 | 1.2% | i | -5.7% | . | 1.9% | 2.9
O=C(NC1CCCCC1)C(c1ccccc1)n1c(=O)c(-c2ccco2)nc2ccccc21 (stereo unspecified) | . | . | . | -79.8* | . | -17.8
CC[C@H](C)/C=C/C1=CC2=C(Cl)C(=O)[C@@]3(C)OC(=O)C(C(=O)[C@H](C)[C@@H](C)O)=C3C2=CO1 | . | -21.4% | ? | -80.7* | . | ?
CC(=O)Oc1cc2c3c(c1)/C(=C1/SC(=S)NC1=O)C(=O)N3C(C)(C)C=C2C | 11.8% | -13.3% | . | -75.8* | -7.9% | -3.1
CCOC(=O)C1=C(COC(=O)/C=C/c2ccco2)NC(=O)NC1C (stereo unspecified) | . | ? | ? | -53.8* | -15.9% | -7.0
COc1ccccc1NC(=O)c1ccc(NS(=O)(=O)c2ccc(F)c(Cl)c2)cc1 | -3.4% | 10.1% | 0.4% | ? | -10.9% | 0.3
O=C(NC(NNc1ccc([N+](=O)[O-])cc1)(C(F)(F)F)C(F)(F)F)c1ccc(Cl)cc1 | -2.8% | -3.1% | -1.7% | -67.0* | -26.4% | 4.2
Cc1ccc(OCC(=O)Nc2ccc(S(=O)(=O)N3CCCC3)cc2)cc1 | . | 6.2% | ? | 0.0 | -2.8% | -14.3
CCc1cccc2c3c([nH]c12)[C@@](CC)(CC(=O)O)OCC3 | 3.5%[21.6 µM] | . | . | . | 12.6µM* | .
O=C1N=c2ccccc2=C1c1sc(NS(=O)(=O)Cc2ccccc2)nc1O | 0.6% | -10.5% | -1.7% | -54.3* | -3.3% | -2.2
COc1cc(/C=C2/SC(=S)NC2=O)ccc1OS(=O)(=O)c1ccc(C)cc1 | 27.1% | -12.3% | ? | -84.6* | ? | -2.6
C#CCOCCOCCOCCNc1nc(N2CCN(C(=O)CCCCCCCCCCNC(=O)Cn3cc(C[C@@H](C)O)nn3)CC2)nc(N2CCN(C(=O)CCCCCCCCCCNC(=O)[C@H](CCCN=C(N)N)n3cc(C[C@@H](C)CC)nn3)CC2)n1 | . | 1.6% | ? | -75.7* | -9.6% | -1.1
SMILES | RGS12 GoLoco inh | Tb PGK inh | Pin1 inh | PI5P4K alpha inh | GCN5L2 inh | PI4K2A block
CCC(C)NC(=O)CSc1nc(-c2ccc(F)cc2)cc(C(F)(F)F)n1 (stereo unspecified) | . | -10.8% | -2.3% | . | -8.9% | -0.4
Cc1cccc(C2(c3cccc(C)c3)CC2C(=O)Nc2ccc([N+](=O)[O-])cc2O)c1 (stereo unspecified) | 10.0% | i | 0.1% | 2.5 | -15.7% | -3.4
CCOC(=O)C1=C(O)/C(=C\c2ccc(CNC(=O)C(=O)Nc3ccccc3)o2)N=C1C | 106.7% | -5.1% | -22.9% | -64.7* | -29.9% | -23.5
O=C(Cc1ccc([N+](=O)[O-])cc1)N1CCN=C1SCc1ccccc1 | 10.7% | 2.2% | 2.9% | -4.5 | -4.3% | 6.0
CC(C)(C)CC(C)(C)SSc1n[nH]c(=S)s1 | . | -8.2% | . | -65.7* | . | 31.3
N#C/C(C(=O)Nc1ccc(Cl)cc1)=C(/S)Nc1ccccc1 | . | -4.6% | -8.7% | -87.1* | 7.94µM* | -2.4
CC1=C/C(=C\c2ccc(Br)o2)C(=O)O1 | -0.9% | 10µM* | ? | ? | -0.8% | -11.0
N#CC1=C(N)n2c(s/c(=C\c3ccco3)c2=O)=C(C#N)C1c1ccco1 (stereo unspecified) | 38.5% | ? | ? | -69.9* | -17.6% | -17.3
CCc1ccccc1NC(=O)c1cc(-c2ccc(F)cc2)on1 | -7.6% | i | -7.0% | -5.8 | -9.6% | 0.8
CC1(C(=O)O)Sc2[nH]c(=O)sc2C2c3ccccc3OC(=O)C21 (stereo unspecified) | 8.1% | 3.2% | -3.1% | -90.7* | -5.3% | -2.1
NC(=S)N/N=C/c1coc2ccc(Cl)cc2c1=O | 27.1% | -2.0% | 8.8% | -10.5 | -11.4% | 2.0
O=C(NCc1ccc(OC(F)(F)F)cc1)C1CCC(=O)N(C2CC2)C1 (stereo unspecified) | . | 4.5% | 0.4% | -6.5 | ? | 3.3
Cc1cc2c(OCC(O)CNC3CCCCC3)cccc2[nH]1 (stereo unspecified) | 6.7% | -3.9% | -0.5% | 0.9 | -3.5% | -1.6
C/C=C(\C)C(=O)NCCN1C2=NC[C@@H](Cc3ccccc3)N2C[C@@H]1Cc1ccc(OC)cc1 | . | -9.0% | -0.3% | 0.3 | . | 2.5
COc1cc([N+](=O)[O-])cc(/C=N/NC(=O)C(C)Nc2cccc3ccccc23)c1O (stereo unspecified) | 4.9% | -3.2% | -8.6% | -50.3* | -3.5% | -2.4
O=c1[nH]c(=O)c2[nH]c(=O)n(-c3ccccc3)c2[nH]1 | . | 5.9% | -19.1% | -57.5* | . | -14.3
Cc1ccc(-c2ccc(C(=O)NCc3ccccc3)o2)c2ccccc12 | 2.3% | -1.2% | 47.0% | 0.2 | -8.3% | -4.6
